Structures can show the parent of a compound that is named as a salt. Among all 2,100 compounds or so, about 180 (8.6%) showed an effect of 50% or more. The sample holds strong results, similar compounds and a random draw of the others, so the mix is not that of the screen.
These compounds were tested on MOLM1 and UCSD/AML1 (averaged) (assay: cell viability relative to DMSO control (POC); higher = less growth inhibition). Settings: 1 µM; 72 h.
Protocol: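 Primary viability screen in the 3q26 EVI1-high AML cell lines MOLM1 and UCSD/AML1 (1.5e3 cells/well, 384-well), compounds at 1 uM for 72 h. ATP CellTiter-Glo read-out given as percent of viable cells over DMSO control (POC), averaged over duplicates. DMSO was the negative control and 5 uM etoposide the positive control. This mapping covers the MicroSource Spectrum and Selleck anticancer libraries (drug names).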

Row | SMILES | cell viability [%]
1 | CC(C)C[C@H](N)C(=O)N[C@@H](C)C(=O)O | 98.2
2 | CC(=O)OC(C)(C)[C@@H]1Cc2cc3ccc(=O)oc3cc2O1 | 100
3 | CCNC(=O)c1noc(-c2cc(C(C)C)c(O)cc2O)c1-c1ccc(CN2CCOCC2)cc1 [Luminespib (AUY-922, NVP-AUY922)] | 2.13
4 | O=C(O)[C@H](O)[C@@](O)(Cc1ccc(O)cc1)C(=O)O | 92.1
5 | C/C=C(\C)C(=O)O[C@@H]1c2c(ccc3ccc(=O)oc23)OC(C)(C)[C@@H]1OC(C)=O | 101
6 | N[C@@H](Cc1c[nH]c2ccccc12)C(=O)O | 89.5
7 | OCc1c[nH]c2ccccc12 | 87.2
8 | c1ccc2c(CCNc3ccc(Nc4ccncc4)cc3)c[nH]c2c1 | 43.4
9 | Cc1cc(O)c(C=O)c(O)c1C(=O)O | 121
10 | CC(=O)Oc1ccc2c(c1C(C)C)CCC1C(C)(C)CCC[C@]21C (some centres undefined) | 91.9
11 | CC1(C)CC23C(=O)CCC(O)C2(C)CCC13 (centres undefined) | 96.7
12 | CN1CCC(c2c(O)cc(O)c3c(=O)cc(-c4ccccc4Cl)oc23)C(O)C1 (centres undefined) [Flavopiridol (Alvocidib) HCl] | 1.36
13 | CC(C)CCC[C@@H](C)[C@H]1CC[C@H]2[C@@H]3C(=O)C=C4C[C@@H](O)CC[C@]4(C)[C@H]3CC[C@]12C | 95.7
14 | CCN(CC)CCCCNc1ncc2cc(-c3cc(OC)cc(OC)c3)c(NC(=O)NC(C)(C)C)nc2n1 | 36.8
15 | CCN(CC)CCNC(=O)COc1ccc(OC)cc1 | 97.5
16 | Nc1nc(Nc2ccc(S(N)(=O)=O)cc2)nn1C(=O)c1c(F)cccc1F | 53.8
17 | Cn1c(=O)c2c(ncn2CC(O)CO)n(C)c1=O (centres undefined) | 103
18 | Cn1c(=O)c(F)c(Nc2ccc(I)cc2F)c2c(=O)n(C[C@@H](O)CO)cnc21 | 24.8
19 | CC(O)Cn1cnc2c1c(=O)n(C)c(=O)n2C (centres undefined) | 94.4
20 | CC(C)c1cccc(=O)c(O)c1 | 93.6
21 | COc1cc2ccc(=O)oc2c(O)c1O | 88.3

Row | SMILES | cell viability [%]
22 | CC1(O)CC2C(CC1O)C2(C)C (centres undefined) | 87.5
23 | COc1cc(-c2coc3cc(OCc4ccccc4)c(OC)c(O)c3c2=O)cc(O)c1OC | 95.2
24 | NC(Cn1ccc(=O)c(O)c1)C(=O)O (centres undefined) | 92.7
25 | CC(=O)O[C@@H]1C[C@H]2C(C)(C)[C@@H](O)CC[C@]2(C)[C@H]2CC[C@@]3(C)[C@H](c4ccoc4)OC(=O)[C@H]4O[C@]43[C@@]21C [beta-DIHYDROGEDUNOL] | 90.3
26 | CC(=O)N[C@@H](Cc1c[nH]c2ccccc12)C(N)=O | 101
27 | CC(C)C[C@@H](NC(=O)[C@H](C)NC(=O)CNC(=O)[C@@H](NC=O)C(C)C)C(=O)N[C@@H](C)C(=O)N[C@@H](C(=O)N[C@H](C(=O)N[C@H](C(=O)N[C@@H](Cc1c[nH]c2ccccc12)C(=O)N[C@H](CC(C)C)C(=O)N[C@@H](Cc1c[nH]c2ccccc12)C(=O)N[C@H](CC(C)C)C(=O)N[C@@H](Cc1c[nH]c2ccccc12)C(=O)N[C@H](CC(C)C)C(=O)N[C@@H](Cc1c[nH]c2ccccc12)C(=O)NCCO)C(C)C)C(C)C)C(C)C | 5.86
28 | CC(=O)N[C@@H](Cc1c[nH]c2ccccc12)C(=O)O | 106
29 | CC1(C)CC2C1CCC1(C)OC1CCC2(C)O (centres undefined) | 95.8
30 | Cc1cc(O)c(C)c(O)c1C(=O)O | 97.3
31 | O=C(NC1CCNCC1)c1n[nH]cc1NC(=O)c1c(Cl)cccc1Cl | 13.3
32 | NC1=NCCN1CC(=O)O | 95.6
33 | CC(C)(C)Cn1c(N)nc2ccc(-c3[nH]c(C(C)(C)C)nc3-c3ccc(F)cc3)nc21 | 91
34 | C[C@@H](Oc1cc(-c2cnn(C3CCNCC3)c2)cnc1N)c1c(Cl)ccc(F)c1Cl | 21.4
35 | NC(=O)Nc1sc(-c2ccc(F)cc2)cc1C(N)=O | 42.3
36 | OC[C@H]1O[C@@H](O[C@H]2[C@H](O)[C@@H](O)[C@@H](O)O[C@@H]2CO)[C@H](O)[C@@H](O)[C@@H]1O | 105
37 | CCC(=O)OC1[C@@H]2CC3=C4CC(=O)O[C@@H](c5ccoc5)[C@]4(C)CCC3[C@@](C)(C2=O)[C@@H](CC(=O)OC)C1(C)C (some centres undefined) | 88.5
38 | COc1ccc(-c2coc3c(OC)c(OC)cc(O)c3c2=O)cc1 | 101
39 | C#CCCCCCCCCCCCC(O)CC(O)COC(C)=O (centres undefined) | 88.5
40 | COc1ccc2c(c1)CC[C@@H]1[C@@H]2CC[C@]2(C)[C@@H](O)CC[C@@H]12 | 96.8
41 | COc1cc2c(cc1O)CC[C@@H]1[C@@H]2CC[C@]2(C)[C@@H](O)CC[C@@H]12 [2-Methoxyestradiol] | 13.7
42 | C[C@]12CC[C@@H]3c4ccc(O)cc4CC[C@H]3[C@@H]1CC[C@@H]2O | 91.5

Row | SMILES | cell viability [%]
43 | C[C@]12CC[C@@H]3c4ccc(O)cc4CC[C@H]3[C@@H]1CC[C@@H]2O [Estradiol] | 96.7
44 | CC[C@H](/C=C/[C@@H](C)[C@H]1CC[C@H]2[C@@H]3CCC4=CC(=O)CC[C@]4(C)[C@H]3CC[C@]12C)C(C)C | 108
45 | CC(=O)CCCCn1c(=O)c2c(ncn2C)n(C)c1=O | 104
46 | COc1c(O)cc2oc3cc(O)c(CC=C(C)C)c(O)c3c(=O)c2c1CC=C(C)C [alpha-MANGOSTIN] | 95.2
47 | COc1cc(C(C)=O)cc(OC)c1O | 105
48 | COC(=O)C[C@H]1C(C)(C)C(=O)[C@@H]2CC3C4=CC(=O)O[C@@H](c5ccoc5)[C@]4(C)CC[C@@H]3[C@@]1(C)C2=O (some centres undefined) | 98.6
49 | O=C(c1ccc(OCCN2CCCCC2)cc1)c1c(-c2ccc(O)cc2)sc2cc(O)ccc12 [Evista (Raloxifene Hydrochloride)] | 95.1
50 | O=C(Cc1ccc(-c2ccc(OCCN3CCOCC3)cc2)cn1)NCc1ccccc1 | 8.82
51 | CCCCOc1ccc(OCCCN2CCOCC2)cc1 | 97.5
52 | O=C(c1ccc(OCCN2CCCCC2)cc1)c1c(-c2ccc(O)cc2)sc2cc(O)ccc12 | 83.3
53 | COC(=O)C(Cc1ccccc1)NC(=O)/C(=C1/OC(=O)C(c2ccccc2)=C1O)c1ccccc1 (centres undefined) | 105
54 | CC1(C)CC[C@]2(C(=O)O)CC[C@]3(C)C(=CCC4[C@@]5(C)CC[C@@H](O)C(C)(C)C5CC[C@]43C)C2C1 (some centres undefined) | 102
55 | COc1ccc(-c2coc3cc(O)ccc3c2=O)c(O)c1O | 99.7
56 | CC(=O)O[C@H]1CC[C@]2(C)[C@H]3CC[C@@]4(C)[C@H](c5ccoc5)OC(=O)[C@H]5O[C@]54[C@]3(C)[C@H](OC(C)=O)C[C@H]2C1(C)C [3beta-ACETOXYDEOXODIHYDROGEDUNIN] | 91.2
57 | COc1ccc2oc(-c3ccccc3)c(OC)c(=O)c2c1 | 98.7
58 | COc1ccc(-c2cc(=O)c3c(OC)c(OC)c(OC)cc3o2)cc1OC | 105
59 | COc1ccc([C@@H]2CC(=O)c3c(O)cc(O[C@@H]4O[C@H](CO[C@@H]5O[C@@H](C)[C@H](O)[C@@H](O)[C@H]5O)[C@@H](O)[C@H](O)[C@H]4O)cc3O2)cc1O | 92.8
60 | c1ccc(-c2nn3c(c2-c2ccnc4cc(OCCN5CCOCC5)ccc24)CCC3)nc1 | 94.6
61 | CC12CCC3C(CC3(C)C)C(C)(CCC1=O)O2 (centres undefined) | 103
62 | C=CCSCC(N)C(=O)O (centres undefined) | 121
63 | CCCCc1nc2cc(/C=C/C(=O)NO)ccc2n1CCN(CC)CC [SB939 (Pracinostat)] | 1.57

Row | SMILES | cell viability [%]
64 | CC1=CC(=O)CC(C)(C)C1(O)/C=C/C(C)=C\C(=O)O (mixture of isomers) [ABSCISIC ACID (cis,trans; +/-)] | 102
65 | O=Cc1ccccc1O[C@@H]1O[C@H](CO)[C@@H](O)[C@H](O)[C@H]1O | 102
66 | C[C@H](NC(=O)Cc1cc(F)cc(F)c1)C(=O)N[C@H](C(=O)OC(C)(C)C)c1ccccc1 | 76.1
67 | COc1cc(OC)c2c(OC)c(-c3ccc4c(c3)OCO4)c(=O)oc2c1 | 101
68 | COc1cc(OC)c2c(c1)OC(c1ccccc1)CC2=O (centres undefined) | 105
69 | COc1cc2c3cc1Oc1cc(ccc1O)C[C@@H]1c4c(cc(OC)c(O)c4Oc4ccc(cc4)C[C@@H]3N(C)CC2)CC[N+]1(C)C | 100
70 | NC(=O)Nc1cc(-c2cccc(F)c2)sc1C(=O)N[C@H]1CCCNC1 | 5.84
71 | CC(=O)O[C@H]1C[C@@H](OC(C)=O)C(C)(C)C2CC(=O)[C@]3(C)C(CC[C@@]4(C)[C@H](C(=O)O)OC(=O)C5OC543)[C@]21C (some centres undefined) | 89.8
72 | CC(=O)O[C@H]1C[C@@H](OC(C)=O)C(C)(C)[C@@H]2C[C@@H](OC(C)=O)[C@@]3(C)C4=CC(=O)O[C@@H](c5ccoc5)[C@]4(C)CC[C@@H]3[C@@]12C | 94.5
73 | COC1=CC(=O)C(O)=C/C1=C\C=C\c1ccccc1 | 95
74 | Cc1cc(O)cc(O)c1C(=O)O | 115
75 | NCCC(=O)N[C@@H](Cc1c[nH]cn1)C(=O)O | 89.7
76 | O=C(O)C1CC([C@@H]2CCCCN2)CN2CCCCC12 (some centres undefined) | 101
77 | CC(C)n1nc(-c2ccc3oc(N)nc3c2)c2c(N)ncnc21 | 21.6
78 | CCN1CCN(Cc2ccc(-c3cc4c(N[C@H](C)c5ccccc5)ncnc4[nH]3)cc2)CC1 | 53.4
79 | COC(=O)c1c(C)c2c(c(C)c1O)OC(=O)c1c(C)c(Cl)c(O)c(Cl)c1O2 | 108
80 | O=C(Cc1cccs1)N[C@@H]1C(=O)N2C(C(=O)[O-])=C(C[n+]3ccccc3)CS[C@H]12 | 96.4
81 | COC1=CC(=O)C(C(=O)c2ccccc2)=CC1=O | 103
82 | C[C@]1(c2nc3c(C(N)=O)cccc3[nH]2)CCCN1 [ABT-888 (Veliparib)] | 101
83 | Cc1ccc(C(=O)Nc2ccc(S(=O)(=O)O)c3cc(S(=O)(=O)O)cc(S(=O)(=O)O)c23)cc1NC(=O)c1cccc(NC(=O)Nc2cccc(C(=O)Nc3cc(C(=O)Nc4ccc(S(=O)(=O)O)c5cc(S(=O)(=O)O)cc(S(=O)(=O)O)c45)ccc3C)c2)c1 | 111
84 | Cc1ccc(NC(=O)c2cccc(C(C)(C)C#N)c2)cc1Nc1ccc2ncn(C)c(=O)c2c1 | 42.7

Reference: the supplement of paper PMC11150407
